# Assay results: PubChem BioAssay (NCATS)
# Results filed as inconclusive are left out. For part of these data: Entries with a potency or affinity are not part of this list. Calls of active or inactive are those of the source. Unless noted, how the calls were made is not given here.
# Columns and labels:
# [1] = Ebola virus entry assay, reporter ratio channel; Channel type: primary
# [2] = Ebola virus entry assay, blue channel (ratio component)
# [3] = qHTS assay for measurement of the activity of small molecule inhibitors on Zika virus induced Caspase-3 activity in human astrocytoma cells (AID 1224859; active means well fitted curve in the direction sought with a large enough effect; an effect the other way counts as inactive or inconclusive); conditions: SNB-19 ZIKV-induced caspase-3/7, luminescence, 6 h; series mostly up to 45.7 µM
# How it was run: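 A cell-based luminescent caspase-3/7 assay used SNB-19 cells infected with ZIKV (2 FFU/cell) for 6 h following 1 h compound pretreatment.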
# [4] = qHTS assay to identify small molecule inhibitors of chordoma cells - UCH-2 (AID 1259356; active means well fitted curve in the direction sought with a large enough effect; an effect the other way counts as inactive or inconclusive); conditions: UCH-2 chordoma viability, CellTiter-Glo ATP luminescence, 48 h; series mostly up to 46.1 µM
# [5] = Immunotoxin (HA22) sensitization/mitigation study. Vehicle arm (PBS) (AID 1159510); conditions: cancer cells viability with PBS vehicle (HA22 study); series mostly up to 46.1 µM; further: potency means the concentration at half of the fitted maximal effect
# [6] = qHTS assay for measurement of the activity of small molecule inhibitors on Zika virus induced Caspase-3 activity in human iPSC derived neural progenitor cells (hNPCs) (AID 1224857; active means well fitted curve in the direction sought with a large enough effect; an effect the other way counts as inactive or inconclusive; further: nearly all actives have a fitted effect of over 65% in size; further: potency means the concentration at half of the fitted maximal effect); conditions: hNPCs ZIKV-induced caspase-3/7, Caspase-Glo luminescence, 6 h; series mostly up to 45.7 µM
# How it was run: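 In medium with heparin 2 ug/ml and cyclopamine 2 uM, hNPCs (350 cells/well) received compound for one hour and then Zika virus at 2 FFU/cell; caspase activity was measured by Caspase-Glo 3/7 luminescence 6 h post-infection.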
smiles,measurement,setting,value
O=[N+]([O-])/N=C1\NCCN1Cc1ccc(Cl)nc1,outcome,[1],inactive
same,outcome,[2],inactive
same,Potency,[3],inactive
same,Potency,[4],inactive
CNC1CCN(C(Cc2cccc(-c3ccncc3)c2)C(=O)c2sc3c(F)ccc(F)c3c2Cl)CC1 (stereo unspecified),Potency,[5],20.9 µM (active)
CO/C=C(/C(=O)OC)c1ccccc1Oc1cc(Oc2ccccc2C#N)ncn1,AC50,[1],31.6 µM (active)
same,Potency,[6],inactive
same,Potency,[3],inactive
O=S(=O)(O)C(F)(F)C(F)(F)C(F)(F)C(F)(F)F,outcome,[1],inactive
same,Potency,[6],inactive
same,Potency,[3],inactive
CNC(=O)c1ccc(N2C(=S)N(c3ccc(C#N)c(C(F)(F)F)c3)C(=O)C2(C)C)cc1F,Potency,[5],inactive
COc1cc(C)c(Sc2cnc(NC(=O)c3ccc(CNC(C)C(C)(C)C)cc3)s2)cc1C(=O)N1CCN(C(C)=O)CC1 (stereo unspecified),Potency,[5],14.8 µM (active)
O=S(=O)(O)C(F)(F)C(F)(F)C(F)(F)C(F)(F)C(F)(F)C(F)(F)C(F)(F)C(F)(F)F,outcome,[1],inactive
same,outcome,[2],inactive
same,Potency,[3],inactive
CN1[C@@H]2CC[C@H]1CC(OC(=O)C(O)c1ccccc1)C2 (stereo partly specified),outcome,[2],inactive
CCCN(CCC)c1c([N+](=O)[O-])cc(S(N)(=O)=O)cc1[N+](=O)[O-],AC50,[1],8.91 µM (active)
same,Potency,[3],inactive
CC(C)c1onc(-c2c(Cl)cccc2Cl)c1COc1ccc(/C=C/c2cccc(C(=O)O)c2)c(Cl)c1,Potency,[5],3.32 µM (active)
CCC[C@H](NC(=O)C(C#N)=Cc1cccc(Br)n1)c1ccccc1,Potency,[5],1.05 µM (active)
CCCS(=O)(=O)Nc1ccc(F)c(C(=O)c2c[nH]c3ncc(-c4ccc(Cl)cc4)cc23)c1F,Potency,[5],23.5 µM (active)
CN(C)Cc1ccc(-c2nc3cccc4c3n2CCNC4=O)cc1,Potency,[5],23.5 µM (active)
O=C(O)C(Cl)Cl,outcome,[1],inactive
same,outcome,[2],inactive
same,Potency,[3],inactive
same,Potency,[4],inactive
Fc1cc(Br)ccc1CBr,outcome,[1],inactive
same,outcome,[2],inactive
same,Potency,[3],inactive
CCn1c(-c2nonc2N)nc2c(C#CC(C)(C)O)ncc(OC[C@H]3CCCNC3)c21,Potency,[5],10.5 µM (active)
Nc1ccc(N=Nc2ccccc2)cc1,outcome,[1],inactive
same,Potency,[6],28.2 µM (active)
O=C(O)COc1ccccc1,outcome,[1],inactive
same,outcome,[2],inactive
same,Potency,[4],inactive
CC[C@H](Nc1ncnc2nc[nH]c12)c1nc2cccc(F)c2c(=O)n1-c1ccccc1,Potency,[5],20.9 µM (active)
CC[C@@H]1C(=O)N(C)c2cnc(Nc3ccc(C(=O)NC4CCN(C)CC4)cc3OC)nc2N1C1CCCC1,Potency,[5],0.0066 µM (active)
CCN(CC)CCCCNc1nc2cc(Cl)c(Cl)cc2nc1-c1ccc(-c2cccs2)s1,Potency,[5],18.7 µM (active)
CC(C)OC(=O)C1=CN(C(=O)c2ccc(F)c(F)c2)CC(C)(C)c2c1[nH]c1ccccc21,Potency,[5],2.96 µM (active)
CC(C)C[C@H](NC(=O)[C@@H](O)[C@H](N)Cc1ccccc1)C(=O)O,Potency,[5],inactive
CC(=O)NC(C)c1ccc(Oc2ccc(OC(C)C)cc2)cc1 (stereo unspecified),Potency,[5],16.6 µM (active)
CCOc1cc(C(=O)Nc2ccc(Cl)c(-c3nc4ccccc4[nH]3)c2)cc(OCC)c1OCC,Potency,[5],14.8 µM (active)
CCOC(CN1C(=O)[C@](CC(=O)Nc2ccc(C)cc2)(NC(=O)Nc2ccc(C)cc2)c2ccccc21)OCC,Potency,[5],23.5 µM (active)
COc1cc2c(Oc3ccc4[nH]c(C)cc4c3F)ncnc2cc1OCCCN1CCCC1,Potency,[5],13.2 µM (active)
COc1ccc(CCN(C)CCCOc2ccc(S(=O)(=O)c3[nH]c4ccccc4c3C(C)C)cc2)cc1OC,Potency,[5],26.4 µM (active)
Nc1nccc(Oc2ccc(NC(=O)c3c[nH]cc(-c4ccc(F)cc4)c3=O)cc2F)c1Cl,Potency,[5],23.5 µM (active)
CS(=O)(=O)c1cccc(CNc2nc(Nc3ccc4c(c3)CCC(=O)N4)ncc2C(F)(F)F)c1,Potency,[5],4.69 µM (active)
CCCn1c(=O)c2[nH]c(C34CC5CC3C[C@@H](C5)C4)nc2n(CCC)c1=O,Potency,[5],16.6 µM (active)
Cc1nn(Cc2ccccc2Cl)c(C)c1CN(C)CC(O)COc1ccc(Cl)cc1 (stereo unspecified),Potency,[5],26.4 µM (active)
COc1cccc(OC)c1-c1cc(C(=O)NC2(C(=O)O)C3CC4CC(C3)CC2C4)nn1-c1ccnc2cc(Cl)ccc12 (stereo unspecified),Potency,[5],29.6 µM (active)
Clc1ccc2ncc(-c3cccc(NC4CNC4)n3)n2c1,Potency,[5],20.9 µM (active)
CCCCn1c(=O)n(Cc2ccccc2F)c(=O)c2[nH]c(Cc3ccc(NC(C)=O)cc3)nc21,Potency,[5],inactive
Cc1cccc(-c2nn(C(=S)Nc3ccccc3)cc2-c2ccnc3ccccc23)n1,Potency,[5],18.7 µM (active)
CCC(=C(c1ccccc1)c1ccc(OCCN(C)C)cc1)c1ccccc1,Potency,[5],23.5 µM (active)
CC(=O)c1c(C)c2cnc(Nc3ccc(N4CCNCC4)cn3)nc2n(C2CCCC2)c1=O,Potency,[5],16.6 µM (active)
N#CC[C@H](C1CCCC1)n1cc(-c2ncnc3[nH]ccc23)cn1,Potency,[5],23.5 µM (active)
Cn1c2cc(S(C)=O)sc2c2cnn(Cc3cccc(N)c3)c(=O)c21 (stereo unspecified),Potency,[5],inactive
Cc1cnc(-c2cnc(NCCNc3ccc(C#N)cn3)nc2-c2ccc(Cl)cc2Cl)[nH]1,Potency,[5],0.935 µM (active)
COc1ccccc1[C@H](c1cccc2ccccc12)[C@@](C)(C#N)C(=O)N1CCC(c2cccc(C(F)(F)F)c2)CC1,Potency,[5],inactive
C/C(=C\C(=O)Nc1ccccc1C(=O)O)c1ccc2ccccc2c1,Potency,[5],16.6 µM (active)
CC[C@@H]1C(=O)N(C)c2cnc(Nc3ccc(C(=O)NC4CCC(N5CCN(CC6CC6)CC5)CC4)cc3OC)nc2N1C(C)C (stereo partly specified),Potency,[5],0.0132 µM (active)
CN(C)CCCNC(=O)c1ccc(-c2cc(O)c3ncccc3c2)cc1,Potency,[5],16.6 µM (active)
N#Cc1ccc(COC[C@H]2O[C@@H](n3c(NCc4ccc(Cl)c(Cl)c4)nc4c(N)ncnc43)[C@@H](O)[C@@H]2O)cc1,Potency,[5],23.5 µM (active)
O=C(Nc1ccccc1-c1cn2c(CN3CCNCC3)csc2n1)c1cnc2ccccc2n1,Potency,[5],26.4 µM (active)
CN(C)C1CCN(C(=O)c2ccc(NC(=O)Nc3nc(N4CCOCC4)nc(N4CCOCC4)n3)cc2)CC1,Potency,[5],0.166 µM (active)
